Counter-ions that a name gives are not always drawn.
System: thyroid hormone receptor (endogenous TRα and TRβ)
Set-up: species or system GH3-TRE-Luc (rat pituitary); GH3-TRE-Luc luciferase reporter, antagonist mode against 1 nM T3, loss of signal, qHTS
Conditions: read-out: Average AC50 (uM) GH3-TRE-Antag, antagonist mode, 1 nM T3, no GH3 cytotoxicity hit

Row | SMILES | AC50
1 | CCc1ccc(C(=O)C(C)CN2CCCCC2)cc1 (stereo not drawn) [Eperisone hydrochloride] | 38.3 µM
2 | NC(=S)NC(N)=S [2,4-Dithiobiuret] | 45 µM
3 | CCCc1c(OCCCOc2ccc(OCC(=O)O)cc2)ccc(C(C)=O)c1O [4-[3-(4-Acetyl-3-hydroxy-2-propylphenoxy)propoxy]phenoxy-acetic acid] | 85.9 µM
4 | Oc1ccc(-c2ccc(O)cc2)cc1 [4,4'-Biphenyldiol] | 34.2 µM
5 | CCCCOC(=O)/C=C\C(=O)OCCCC [Dibutyl maleate] | 37.6 µM
6 | CN(C)[C@@H]1C(O)=C(C(N)=O)C(=O)[C@@]2(O)C(O)=C3C(=O)c4c(O)ccc(Cl)c4[C@@](C)(O)[C@H]3C[C@@H]12 [Chlortetracycline hydrochloride] | > 20 µM
7 | CC(C)CCOC(=O)/C=C/c1ccccc1 [3-Methylbutyl cinnamate] | 81.8 µM
8 | c1ccc(Nc2ccccc2)cc1 [Diphenylamine] | 83.1 µM
9 | O=C(Oc1ccccc1)c1ccc2ccccc2c1O [Phenyl 1-hydroxy-2-naphthoate] | 84.9 µM
10 | CC(C(=O)O)c1ccc(-c2ccccc2)c(F)c1 (stereo not drawn) [Flurbiprofen] | > 20 µM
11 | Cc1oc(C)c(C(=O)Nc2ccccc2)c1C [Methfuroxam] | 23.1 µM
12 | CCCCCCCC(=O)Oc1c(Br)cc(C#N)cc1Br [Bromoxynil octanoate] | 74 µM
13 | CCN(C(=O)N(CC)c1ccccc1)c1ccccc1 [N,N'-Diethylcarbanilide] | 45.9 µM
14 | CC(C)Oc1cccc(NC(=O)c2ccccc2C(F)(F)F)c1 [Flutolanil] | > 90 µM
15 | CCCCCC(C=O)=Cc1ccccc1 [Pentylcinnamaldehyde] | > 50 µM
16 | CCN(CC)CCCC(C)Nc1c2ccc(Cl)cc2nc2ccc(OC)cc12 (stereo not drawn) [Quinacrine dihydrochloride dihydrate] | 29.4 µM
17 | CCCCCCOc1ccccc1C(N)=O [Exalamide] | 30.7 µM
18 | O=C(c1ccc(O)cc1)c1ccc(Cl)cc1 [4-Hydroxy-4'-chlorobenzophenone] | 86.9 µM
19 | OC(CCCN1CCCCC1)(c1ccccc1)c1ccccc1 [Diphenidol] | 19 µM
20 | CSc1nc(NC2CC2)nc(NC(C)(C)C)n1 [Cybutryne] | 67.1 µM

Row | SMILES | AC50
21 | O=c1cc(-c2ccccc2)oc2ccc3ccccc3c12 [5,6-Benzoflavone] | 7.88 µM
22 | CC(C)c1c(CN(C)C(C)Cc2ccccc2)n(C)n(-c2ccccc2)c1=O (stereo not drawn) [Famprofazone] | 13.1 µM
23 | CCO[Si](CC(C)C)(OCC)OCC [Triethoxy(2-methylpropyl)silane] | 66.1 µM
24 | Oc1cc(Cl)cc(Cl)c1Cl [2,3,5-Trichlorophenol] | 57 µM
25 | CC[N+](CC)(CC)CCOc1ccc(/C=C/c2ccccc2)cc1 [Stilonium iodide] | 27 µM
26 | O=C(O)C(F)(F)C(F)(F)C(F)(F)C(F)(F)C(F)(F)C(F)(F)C(F)(F)C(F)(F)F [Perfluorononanoic acid] | 71.7 µM
27 | OCCN(CCO)c1nc(N2CCCCC2)c2nc(N(CCO)CCO)nc(N3CCCCC3)c2n1 [Dipyridamole] | 24.3 µM
28 | CCN(CC)CCOC(=O)[C@H](Cc1cccc2ccccc12)C[C@H]1CCCO1 [Nafronyl oxalate] | 10.7 µM
29 | CNC(=O)Nc1ccc(Cl)c(Cl)c1 [N-(3,4-Dichlorophenyl)-N'-methylurea] | 48.2 µM
30 | COCCCOc1ccnc(C[S+]([O-])c2nc3ccccc3[nH]2)c1C (stereo not drawn) [Rabeprazole sodium] | 51.1 µM
31 | COc1ccc(Cc2nccc3cc(OC)c(OC)cc23)cc1OC [Papaverine hydrochloride] | 15.6 µM
32 | O=C(C[C@H]1NCCC[C@@H]1O)Cn1cnc2cc(Br)c(Cl)cc2c1=O (racemic) [Halofuginone hydrochloride] | 46.9 µM
33 | CC#Cc1cc(C)nc(Nc2ccccc2)n1 [Mepanipyrim] | 64.8 µM
34 | CN(CC(=O)N1CCOCC1)Cc1c(Cl)cccc1NC(=O)c1ccccc1 [Fominoben hydrochloride] | > 50 µM
35 | Cn1c(=O)c2[nH]c(Br)nc2n(C)c1=O [8-Bromotheophylline] | 24.8 µM
36 | CCCOc1ccc2nc(NC(=O)OC)sc2c1 [Tioxidazole] | 2.52 µM
37 | O=S(=O)(O)c1ccccc1/C=C/c1ccc(-c2ccc(/C=C/c3ccccc3S(=O)(=O)O)cc2)cc1 [Disodium 4,4'-bis(2-sulfostyryl)biphenyl] | 26.4 µM
38 | CCN(Cc1c(F)cccc1Cl)c1c([N+](=O)[O-])cc(C(F)(F)F)cc1[N+](=O)[O-] [Flumetralin] | 39.8 µM
39 | C=C(C)C(=O)Nc1ccc(Cl)c(Cl)c1 [Chloranocryl] | 55.5 µM

— paper PMC6792352, “Limited Chemical Structural Diversity Found to Modulate Thyroid Hormone Receptor in the Tox21 Chemical Library” (Environmental Health Perspectives, 2019)
